Assay results published in ChEMBL document CHEMBL3988442, “University of Dundee, Small-Polar-MMV Screening Library” (2021).
About 13,000 (27%) of roughly 48,000 compounds showed an effect of 50% or more. This is one part of the list.

test system: Wolbachia pipientis; experiment: Anti-Wolbachia Cell-Based Screen; assay type: functional; set-up: scale not given: in the data most compounds retested in dose-response had high values; conditions: 5 µM

Compound	Percent Effect [%]
Cn1nnc2c1CCN(C(C(=O)N1CCCCC1)c1ccccc1)C2 (stereo unspecified)	4.107
O=C(O)C(F)(F)F.O=C1COC2(CCN(Cc3ccoc3)CC2)CN1c1ccccc1	110.1
Cc1cccc(CN2CCc3ncnc(C)c3CC2)n1.O=C(O)C(F)(F)F	-2.689
CO[C@@H](C(=O)NC1CCOCC1)c1ccccc1	-10.4
CCN1C[C@@H]2CN(C(=O)C3CC=CC3)C[C@@H]2C1=O	14.39
Cc1cnc(N2CCC3(CC2)CC3CNC(=O)N(C)C)nc1 (stereo unspecified)	-2.686
Cc1noc(C2CCCN(C(=O)c3ccc(Br)o3)C2)n1 (stereo unspecified)	-1.818
COc1ccc(C(O)CNC(=O)NCc2csc(C)n2)cc1 (stereo unspecified)	-1.772
O=C(c1[nH]nc(C2CC2)c1Cl)N1CCN(C2CC2)CC1	-10.68
COCCNC(=O)NCCCOC1CCCc2ccccc21 (stereo unspecified)	-3.457
COc1cccc(CCn2ccnc2-c2cn(C3CCNCC3)nn2)c1	111.7
Cc1cccc(CN2CCCC3(Cc4ccccc4CNC3=O)C2)n1 (stereo unspecified)	122.4
O=C(Nc1ccc(-c2ccccc2)cc1)N1C[C@@H]2CNC[C@]2(C(=O)O)C1	6.586
CCc1nc(COc2ccc(OCc3cnn(C)c3)cc2)no1	-33.42
O=C(c1cccn1Cc1cccs1)N1CCC(C(=O)N2CCCC2)CC1	86.86
CC(=O)NCCc1ccc(S(=O)(=O)N(C)C(C)CC(C)C)s1 (stereo unspecified)	2.114
Cc1cc(C(=O)N2CCNC(=O)CC2)c(C)n1CC(F)(F)F	-3.477
N#CCCN(Cc1ccccn1)C(=O)Nc1cccnc1	-3.639
O=C(Cc1ccccc1O)NC1CCCN(c2ccccc2F)C1=O (stereo unspecified)	90.3
CCOC(=O)[C@H]1[C@@H](O)C(=O)N(C)C12CCN(C(=O)C(CC)CC)CC2	87.69
CNc1cc(C(=O)N2CCC3(CC2)Nc2ccccc2NC3=O)ccn1	27.99
CN(C)S(=O)(=O)c1ccc(CSCC(=O)NC(C)(C)C)o1	-7.197
O=C(CCN1CCCC1C1CCCCC1)N1CCc2sccc2C1 (stereo unspecified)	3.149
c1ccc(OCCN2CCC(c3cnccn3)CC2)cc1	90.65

Compound	Percent Effect [%]
CN1CCOC(C(=O)Nc2ccc3c(c2)nc(C(C)(C)C)n3C)C1 (stereo unspecified)	1.099
Cn1cc(C2CCCN2C(=O)c2ccc(OCC3CC3)nc2)cn1 (stereo unspecified)	114.7
Cc1ccc(CN(C)C(=O)NCC(C)(C)NS(C)(=O)=O)s1	4.932
CN(C)c1ncc2c(O)nc(C3CCCNC3)cc2n1 (stereo unspecified)	88.81
O=C(Nc1nnn[nH]1)c1ccc(I)c(F)c1	14.38
Fc1ccc(CN2CCC3(CCN(Cc4nccs4)CC3)C2)cc1.O=C(O)C(F)(F)F.O=C(O)C(F)(F)F	-8.456
COc1ccc(S(=O)(=O)N2CCC(OCc3ccccn3)C2)cc1Br (stereo unspecified)	4.781
CNc1nc(CNC(=O)Nc2ccccc2SC)cs1	0.4301
COCC1CN(C(=O)Cc2ccccn2)Cc2ncnn2C1.O=C(O)C(F)(F)F (stereo unspecified)	-1.318
O=C(COC[C@@]12CCC[C@@H]1CN(C1CCCC1)C2)N1CCCC1.O=C(O)C(F)(F)F	93.22
O=C(NCCC1CCCCO1)c1cc(COc2ccccc2F)[nH]n1 (stereo unspecified)	0.1687
CCN1CCN(C2CCN(Cc3cc(C)on3)CC2)C1=O	-12.89
O=C1OCCN1c1cccc(CNCc2cc(F)ccc2F)c1	6.854
COCC(=O)N1CCC2(CCc3ccc(F)cc32)CC1.Cl	-16.21
COCCCOc1ccc(C(=O)N(Cc2cnn(C)c2)C(C)C)cn1	5.983
C1CC(CN2C[C@H]3CC[C@@H]2CN(Cc2noc(C4CCCC4)n2)C3)C1	-8.86
CSCCN1CCN(c2nc(N)ncc2C)CC1	-15.55
O=C(O)C(F)(F)F.O=C([C@H]1C[C@H]2OCC[C@H]2N(C(=O)c2ccncc2)C1)N1CCCC1	-2.024
CC(=O)N1CCN(C)CC(COCc2ccccc2)C1 (stereo unspecified)	-1.846
O=S(=O)(NCCc1ccccc1C(F)(F)F)N1CCOCC1	96.69
CCN(C)CC(=O)N1CCC(c2cc(N3CCOCC3)nc(C)n2)CC1	25.94
O=S(=O)(NCC1CCOc2ccccc2C1)N1CCOCC1 (stereo unspecified)	11.66
Cc1cccc(CN(Cc2ccc(C)o2)C2CC(C)(C)NC(C)(C)C2)n1.O=C(O)CC(O)(CC(=O)O)C(=O)O	-13.89
Cn1cc(CNCC2(O)CCCCC2)c(-c2cccnc2)n1	2.797

Compound	Percent Effect [%]
COC(=O)NCC(=O)N1CCCn2nc(CN3CC[C@H](F)C3)cc2C1	-5.697
O=S(=O)(CCNCc1cccc2c1OCCO2)N1CCOCC1	-15.52
CCc1cc(C(F)(F)F)c2c(C)nn(CC(=O)O)c2n1	-1.783
Cn1nc2c(cc1=O)CN(CC(=O)Nc1nncs1)CC2	-9.972
Cc1n[nH]c(C)c1CCC(=O)N1CCc2c(nc[nH]c2=O)C1	106.7
CN(Cc1ccccc1)C(=O)CN1CCCCC1Cn1cncn1 (stereo unspecified)	-0.2947
Cc1noc(C)c1CNC(=O)N1CCC(NS(C)(=O)=O)CC1	-20.1
CN(Cc1ccccc1Cl)C(C(=O)O)c1ccc(F)c(CO)c1 (stereo unspecified)	-0.8463
Cc1nc(C)c(CN2CCC(N(C)Cc3nnc(C4CC4)o3)C2)s1 (stereo unspecified)	83.42
COC(=O)CCC(=O)N1CCC2(CN(Cc3cccc(F)c3)C2)C1	-9.48
CCOc1ncnc2c1CCN(S(=O)(=O)c1ccccc1)CC2	89.01
OCCC1CN(c2ncnc3[nH]cnc23)CCN1Cc1ccccc1 (stereo unspecified)	-15.48
O=C(c1ccc(C(F)(F)F)cc1)C1CCCN(C(=O)Cn2cnnn2)C1 (stereo unspecified)	-1.796
O=C(c1cc(C2CC2)on1)N1CC[C@]2(C[C@H](Oc3cccnc3)CO2)C1	-8.078
NC(=O)CC1CCCCN1C(=O)c1cccc(C(F)(F)F)c1 (stereo unspecified)	118.1
CCCN1CCC(N2CCN(c3cc(C)nc(COC)n3)CC2)CC1	-8.34
CCC1=N[C@@]2(CC[C@@H]3CN(Cc4ccc(F)cc4)C[C@@H]32)C(=O)N1C.O=C(O)C(F)(F)F	103.7
CN1CCC(CNC(=O)c2ccc3cccc(Cl)c3n2)C1 (stereo unspecified)	16.58
Cc1csc2c(N3CCC(NCCCC4CCOC4)CC3)ncnc12 (stereo unspecified)	7.139
CCOCCNC(=O)c1cccc(S(=O)(=O)NC[C@@H]2C[C@H](F)CN2)c1	-1.824
CC(C)n1cnnc1CCNCc1cn(CCC(N)=O)c2ccccc12	-8.335
CS(=O)(=O)NCCCN1CCCC1Cc1ccccc1 (stereo unspecified)	-4.416
CN(Cc1csc(-c2ccccc2)n1)C(=O)CCNS(C)(=O)=O	-10.81
COc1cccc(CC(=O)NCC(Cc2ccc(F)cc2)C(N)=O)c1 (stereo unspecified)	112.8

Compound	Percent Effect [%]
O=C(CN1CCC(Nc2ncccn2)CC1)Nc1ccccc1	-0.5486
O=C(CN1CCN(c2ccc3nncn3n2)CC1)NC1CCCCC1	14.04
Cn1cccc1C(O)CNS(=O)(=O)c1ccccc1Br (stereo unspecified)	6.296
CSc1ncccc1C(=O)NCc1ccc(N(C)C)cc1	175.4
O=C(C1CCOCC1)N1CC[C@@H](O)[C@@H]1Cc1ccccc1	90.42
COc1ccc2[nH]c(C[C@@H]3C[C@@H](C(C)C)[C@H](CN(C)C)C=C3C)nc2c1	-3.029
CCCC(C)N(C)Cc1nnc(-c2ccc(Br)s2)o1 (stereo unspecified)	-85.49
CN(C)c1cccc(C(=O)N2CCCSCC2CN2CCCC2)c1 (stereo unspecified)	112.4
CN(C)S(=O)(=O)c1ccc(CNC(=O)C2CC2)cc1	8.545
Cc1nc(CNC2CCc3ncnn3C2)oc1C (stereo unspecified)	-6.098
Cc1cc(=O)[nH]cc1C(=O)N1CCN(C)c2ccccc2C1	99.2
Cc1nn(C)c2nc(N(C)CC3CCN(CC(C)C)C3)sc12 (stereo unspecified)	-16.91
CNC(=O)N1CCc2nc(C(=O)Nc3cccnc3)sc2CC1	-5.762
CN(CC(=O)N1CCc2[nH]c3ccc(F)cc3c2C1)CC1OCCO1	90.48
Cc1cc(NC(=O)NC(C)(C)c2nc(C)c(C)s2)no1	5.891
c1cc2c(cc1C1CCCN1Cc1nnnn1C1CC1)OCCO2 (stereo unspecified)	-7.859
O=S(=O)(NCC1(O)CCOc2ccccc21)c1ccccc1Br (stereo unspecified)	15.3
CC(C1CC1)n1nccc1NC(=O)CN(C)C(=O)OC(C)(C)C (stereo unspecified)	1.565
Cn1c2ncccc2c(=O)n1CC(=O)NCCC1=CCCCC1	106.1
CCOc1ccc(Cl)c(C(=O)NC(Cc2ccccc2)C(N)=O)n1 (stereo unspecified)	-4.15
CCO[C@@H]1CC[C@H]2[C@H]1OCCN2S(=O)(=O)C1CC1	110.7
O=c1n(CCSCc2ccccc2F)nc2ccccn12	16.6
O=C(O)C(F)(F)F.O=C(O)C(F)(F)F.O=C1COC2(CCN(Cc3ccncc3)CC2)CN1c1ccccc1	106.6
CS(=O)(=O)NCCN1CCOC2(CCc3ccccc32)C1 (stereo unspecified)	9.722
